# FBW7 activator – activators of human E3 ligase FBW7; Q969H0; normalized activity (activation), % at 26.1 µM; AlphaScreen FBW7–phospho-cyclin E peptide binding, activator screen; 0.13% of 650,000 active; in the data active = normalized activity above about 1.9%;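 note: purified mutant Fbw7 with reduced substrate affinity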
# Target sequence (Q969H0 whole entry, looked up): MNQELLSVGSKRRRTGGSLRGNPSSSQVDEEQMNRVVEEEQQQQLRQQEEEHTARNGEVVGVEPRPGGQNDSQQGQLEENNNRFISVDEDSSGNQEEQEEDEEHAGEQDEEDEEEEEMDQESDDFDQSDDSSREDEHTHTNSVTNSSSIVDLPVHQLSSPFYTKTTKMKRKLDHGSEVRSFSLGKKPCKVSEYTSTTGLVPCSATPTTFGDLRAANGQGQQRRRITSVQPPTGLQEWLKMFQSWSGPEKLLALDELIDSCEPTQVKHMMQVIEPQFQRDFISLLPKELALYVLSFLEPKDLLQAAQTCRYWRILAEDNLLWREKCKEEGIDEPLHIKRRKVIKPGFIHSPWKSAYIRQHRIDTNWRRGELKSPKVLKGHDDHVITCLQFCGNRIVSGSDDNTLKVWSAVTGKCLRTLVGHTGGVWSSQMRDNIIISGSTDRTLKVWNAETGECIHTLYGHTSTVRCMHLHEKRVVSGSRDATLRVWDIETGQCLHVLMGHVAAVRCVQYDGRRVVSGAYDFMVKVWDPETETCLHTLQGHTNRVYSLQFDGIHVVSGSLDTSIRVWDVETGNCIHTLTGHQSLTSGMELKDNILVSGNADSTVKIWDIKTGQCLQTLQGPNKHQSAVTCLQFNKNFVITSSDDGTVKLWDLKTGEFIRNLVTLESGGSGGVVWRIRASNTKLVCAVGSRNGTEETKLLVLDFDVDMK
# MITF inh – blocks human microphthalmia-associated transcription factor. inhibition, % at 2.6 µM. 0.91% of 650,000 active. AlphaScreen MITF homodimerization, bead proximity signal. O75030; in the data active = inhibition above about 50%;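 note: 0% = vehicle wells with protein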
# GPR151 activ – activates the human receptor GPR151; PathHunter beta-arrestin GPR151 cells, luminescence; activation, % at 11.2 µM; 1% of 650,000 active; in the data active = activation above about 4.9%;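 note: 0% = median of compound wells and 100% = cells with positive control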
# TEAD-YAP inh – TEAD-YAP interaction inhibition. 1.4% of 640,000 active. AID 1259422. inhibition, % at 9.12 µM. HEK-TIYL cells, TEAD-Gal4/YAP UAS-luciferase luminescence; in the data active = inhibition above about 32%;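 note: 0% = median of test compound wells and 100% = reference inhibitor wells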
# MITF inh conf – confirmation of human MITF inhibitors; shares compounds with MITF inh; AlphaScreen MITF homodimerization, biotin/His-MITF beads; inhibition, % at 2.6 µM; 16% of 4,700 active; AID 1259372;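 active = inhibition above a cutoff derived from the DMSO control wells, cut at about 28% in these data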;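 note: 0% = MITF dimer wells with DMSO only; inhibitors lower the bead chemiluminescence by keeping MITF from dimerizing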
# AS interf DR – counter-screen: compounds optically interfering with AlphaScreen; AlphaScreen optical interference counterscreen, cell-free; AID 1259373; 6% of 480 active; shares compounds with MITF inh; IC50, µM; call rule not given here
# AlphaScreen intf2 – AlphaScreen optical interference, counter-screen; inhibition, % at 2.6 µM; shares compounds with MITF inh; AID 1259376; LysRS AlphaScreen counterscreen, signal interference, triplicate; 7.6% of 4,700 active;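 active = inhibition above a cutoff derived from the DMSO control wells, cut at about 30% in these data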
# Starred values were filed as active, the others as inactive; . = no result shown. Most compounds without a hit are left out; they make up all but 3.4% or so of the library.
SMILES,FBW7 activator,MITF inh,GPR151 activ,TEAD-YAP inh,MITF inh conf,AlphaScreen intf2,others
FC(F)(F)c1ccc(NC2CCCCC2)nc1,0.8,7.4,-0.4,11.7,.,.,
CC(=O)c1cccc(NC(=O)c2cnn3ccccc23)c1,-0.1,6.4,-2.8,5.4,.,.,
Cn1c(-c2ccc(-c3ccccc3)cc2)cnc1NCc1cccnc1,0.7,62.9*,0.1,-43.8,-13.4,-3.0,
Cn1cc(-c2nc(Nc3ccc(-n4cnc(N5CCOCC5)n4)cc3)ncc2Br)cn1,-0.1,56.8*,-0.5,4.2,66.9*,2.8,AS interf DR=>6.48
O=C(O)c1cc(-c2ccco2)nc2ccc(Br)cc12,-0.3,58.0*,-0.4,-6.8,19.8,17.8,
Cc1cc(S(=O)(=O)N2CCN(Cc3ccc(Cl)cc3)CC2)ccc1-n1cnnn1,-0.1,60.0*,-0.3,10.5,12.9,9.8,
OCC1CCCN1c1nc(NC2CCN(Cc3ccccc3)CC2)c2ncn(C3CCCCC3)c2n1 (stereo unspecified),-0.3,1.6,-0.8,-14.6,.,.,
CC(C)n1cnc2c(NCc3cccnc3)nc(NC3CCN(Cc4ccccc4)CC3)nc21,-0.1,7.8,0.9,-2.0,.,.,
Cc1ccc(C(=O)Nc2ccccc2C#N)cc1C,0.0,7.2,-2.5,-65.2,.,.,
Cc1csc(NC(=O)C(Cc2ccccc2)N2Cc3ccccc3C2=O)n1 (stereo unspecified),0.1,7.0,-0.2,5.2,.,.,
Cc1ccc(NC(=O)COC(=O)c2cc[n+]([O-])cc2)cc1C,0.0,76.6*,2.7,-18.4,-5.2,-7.3,
Cc1ccc2c(nc3s/c(=C\c4ccccc4OCc4ccc(Cl)cc4Cl)c(=O)n32)c1C,0.0,3.5,0.5,-7.1,.,.,
O=c1ccc(-c2cccs2)nn1C1CCCNC1 (stereo unspecified),-0.1,-4.0,1.1,0.1,.,.,
Cn1c(CN2CCOCC2)nnc1SCC(N)=O,-0.2,3.6,0.6,2.4,.,.,
CCC(C)(C)c1ccc(OCCN2CCNCC2)cc1,-0.2,72.2*,0.0,6.5,-16.8,-7.3,
CCOc1ccc(CN2CCN(Cc3ccc(CC)cc3)CC2)cc1,-0.1,74.8*,0.8,11.9,10.6,6.1,
O=C(NCC1(c2ccccc2)CCCC1)C1CCCN(S(=O)(=O)c2cnc[nH]2)C1 (stereo unspecified),0.0,8.4,0.5,3.8,.,.,
Nc1cc(C(=O)O)sc1Br,0.1,31.1,-0.2,-5.7,.,.,
CCC(C1=C(O)CC(C)(C)CC1=O)C1C(=O)CC(C)(C)CC1=O (stereo unspecified),-0.1,52.6*,-0.6,8.0,2.2,1.1,
CCOc1c(Cl)cc(C=C2C(=O)N(C)C(=S)N(C)C2=O)cc1OC,-0.1,1.8,-0.2,-1.5,.,.,
CCc1nc(NCCCCCO)c2nnn(Cc3ccccc3F)c2n1,0.1,58.9*,1.2,11.9,5.7,15.1,
Cc1cc(OCCCN2CCNCC2)cc(C)c1Cl,-0.3,33.5,-1.2,0.5,.,.,
COc1ccccc1/C=C(/C(=O)OCC(N)=O)c1ccccc1,0.1,-0.9,0.5,7.2,.,.,
O=C(c1ccccc1)N1CCN(C2CS(=O)(=O)CC2O)CC1 (stereo unspecified),0.2,80.8*,0.2,4.9,11.3,16.0,
O=S(=O)(c1ccc2ccccc2c1)N1CCN(Cc2ccccc2F)CC1,-0.3,54.1*,-0.1,1.5,11.2,16.5,
SMILES,FBW7 activator,MITF inh,GPR151 activ,TEAD-YAP inh,MITF inh conf,AlphaScreen intf2,others
COc1ccc(OC)c(CN2CCC(C(=O)NCc3ccc(C)cc3)CC2)c1,-0.3,22.7,-0.8,3.4,.,.,
O=C(NCc1ccccc1)C1CC12CCN(C(=O)CCCc1cccs1)CC2 (stereo unspecified),0.1,61.7*,1.0,-33.0,1.1,6.9,
COc1cccc(CC(=O)Nc2nnc(-c3ccco3)c(-c3ccco3)n2)c1,-1.2,62.6*,1.0,-3.9,80.0*,14.9,AS interf DR=>6.48
CCN1CCN(CCCOc2cc(C)c(Cl)cc2C)CC1,0.2,64.3*,-0.9,1.6,2.8,10.5,
CCC(CC)C(=O)NCCS(=O)(=O)N1CCN(c2ccccc2OC)CC1,0.0,17.2,-1.1,-1.5,.,.,
Fc1ccc(CN2CCN(CC3CC=CCC3)CC2)cc1 (stereo unspecified),0.0,65.3*,0.6,6.9,-2.3,4.0,
FC(F)(F)c1cccc(N2CCN(Cc3cccnc3)CC2)c1,-0.1,45.6,-0.8,6.8,.,.,
C(=N\N1CCOCC1)/c1cccc(Oc2ccccc2)c1,-0.4,69.7*,1.1,-34.1,11.9,6.6,
O=C(CNCCOCCO)N1c2ccccc2Sc2ccccc21,-0.1,73.6*,1.1,11.9,5.5,6.9,
CCC(C)NC(=O)CCN(Cc1c(Cl)cccc1Cl)S(=O)(=O)c1ccc(C)cc1 (stereo unspecified),0.1,13.1,-0.2,6.7,.,.,
O=[N+]([O-])c1ccccc1S(=O)(=O)N1CCN(Cc2ccccc2Br)CC1,-0.2,65.1*,0.5,6.3,0.2,16.8,
Cc1ccc(OCCn2cncn2)c(I)c1,0.8,60.1*,-0.4,-1.4,7.5,11.5,
COc1ccc(C(=O)N2CCN(Cc3cc(OC)c(OC)c(OC)c3)CC2)cc1,0.9,72.2*,-0.6,-8.9,5.4,-0.7,
COc1ccc(-c2ccc(C(C)=O)cc2)cc1,0.1,-1.6,-0.3,-79.5,.,.,
CCS(=O)(=O)N1CCN(Cc2cc(OC)ccc2OC)CC1,0.2,47.8,0.6,6.7,.,.,
O=C(NC1CCCC1)C1c2ccccc2Oc2ccccc21,-0.2,76.3*,-0.2,-1.5,-2.1,-6.2,
NNC(=O)CNC(c1ccccc1)c1cc(Br)ccc1NC(=O)c1ccc(Cl)cc1 (stereo unspecified),-0.1,-8.7,1.1,-2.3,.,.,
CN(C)CCCNC(=O)c1cc(Sc2ccc(F)cc2)nc2ccccc12,0.1,13.2,-0.7,-6.0,.,.,
c1cc(-c2cc(NCCCn3ccnc3)nc(-c3ccncc3)n2)ccn1,-0.9,71.5*,0.5,-15.7,33.8*,42.3*,
CCOc1ccc(CCNC(=O)Cn2cnc3c(oc4ccccc43)c2=O)cc1OCC,0.9,17.8,1.2,-2.6,.,.,
CC(=O)Nc1ccc(NC(=O)CSc2ccc(-c3ccccn3)nn2)cc1,-0.1,82.8*,-3.2,5.1,83.2*,100.3*,
CCCN1CCN(Cc2csc(Nc3ccc(C)cc3)n2)CC1,-0.1,61.5*,0.2,8.2,8.9,19.7,
CN(C)CCNCCOc1ccc2ccccc2c1Br,0.7,58.5*,-0.7,-2.9,2.3,17.6,

# High-throughput results as filed in PubChem.
